Values joined by “and” are separate entries in the source; they are usually repeats but may differ in a detail not shown here. Equal values may be shown once. Results filed as inconclusive are left out. Entries that show only a call come without a potency. Active and inactive are the calls of the source. Unless noted, the call rests on the fitted dose curve; in most records, active means well fitted curve in the direction sought with a large enough effect; inconclusive means small, poorly fitted or top-dose-only effect, or another doubt; inactive means no such curve, though single readings can be large; an effect the other way counts as inactive or inconclusive.
Assays:
[1] = Cell Viability - Hek293 (AID 427;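 active means compounds whose dose-response curve shows a full or clear partial loss of cell viability, called from curve shape rather than a numeric limit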;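 further: potency means the concentration at half of the fitted maximal effect; cells exposed to compound for 40 hours at 37 °C before reading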); conditions: qHTS
Procedure, shortened: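 Luminescent ATP read-out (CellTiter-Glo, 20 min RT) after 40 hr compound exposure at 37 °C in complete medium. Signal normalized to DMSO (basal) and 100 uM tamoxifen (100% inhibition); concentration-response fitted with the standard Hill equation to give AC50.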

[2] = Cell Viability - SK-N-SH (AID 435; calls by dose curve; further: potency means the concentration at half of the fitted maximal effect); conditions: SK-N-SH neuroblastoma cell viability qHTS
Procedure, shortened: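 qHTS cytotoxicity: CellTiter-Glo ATP luminescence after 40 h compound exposure of human neuroblastoma SK-N-SH cells at 37 °C. AC50 derived by Hill-equation fitting, with DMSO as basal and 100 uM tamoxifen as full inhibition.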

[3] = Cell Viability - N2a (AID 540); conditions: N2a mouse neuroblastoma cell viability; activity change, negative = cytotoxicity: at 92.2 µM (top of the series); further: nearly all actives have a fitted effect of over 45% in size
Procedure, shortened: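 First, 1500 N2a cells per well incubate 5 hr at 37 °C; next, compounds are added and incubated 40 hr at 37 °C; finally CellTiter-Glo is added and luminescence read after 20 min, with AC50 derived by Hill modeling.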

[4] = Cellular Toxicity (caspase-3) HepG2 (AID 654); conditions: HepG2 caspase-3 activation, luminescence, 0% = DMSO only, 100% = tamoxifen; series mostly up to 92.2 µM;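 further: cells exposed to compound for 16 hours before reading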
Procedure, shortened: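 qHTS, HepG2, 1500 cells/well, complete medium; cpd 16 h 37 °C; Caspase-Glo 3/7, 20 min RT; lum. Norm: DMSO vs 100 uM tamoxifen; AC50 Hill fit.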

[5] = Cellular Toxicity (caspase-3) Hek293 (AID 664); conditions: HEK293 caspase-3 activation, DMSO = 0%, 100 µM tamoxifen = 100%; at 92.2 µM (top of the series);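 further: cells exposed to compound for 16 h at 37 °C before readout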
Procedure, shortened: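 Activation of caspase-3/7 is measured as increased luminescence from cleaved peptide-aminoluciferin substrate in HEK293 cells treated 16 hours at 37 °C. AC50 values come from Hill-equation fits of concentration-response data.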

[6] = MultiTox-Fluor Cytotoxicity Assay - LYMP1-001 - Dead Cells (AID 946); conditions: LYMP1-001 lymphoblastoid cells, dead-cell protease fluorescence; series mostly up to 92.2 µM
Procedure, shortened: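 AC50 from Hill fit of concentration-response; data normalized to DMSO (basal) and 15 uM tetraoctylammonium bromide (100%). LYMP1-001 lymphoblastoid cells, 2500/well, 16 hr compound at 37 C; dead-cell protease fluorescence, Ex/Em 485/520.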

[7] = Cell Viability - LYMP1-002 - Assay at 16 hr (AID 948); conditions: LYMP1-002 lymphoblastoid cell viability; series mostly up to 92.2 µM
Procedure, shortened: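 ATP luminescence (CellTiter-Glo) was measured after 16 hr compound exposure at 37 C of 2500 lymphoblastoid LYMP1-002 cells per well. Concentration-response curves were fitted with the Hill equation to give AC50.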

[8] = MultiTox-Fluor Cytotoxicity Assay - LYMP1-002 - Dead Cells (AID 960); conditions: LYMP1-002 lymphoblastoid cells, dead-cell protease fluorescence; series mostly up to 46.1 µM; further: nearly all actives have a fitted effect of over 60% in size; further: potency means the concentration at half of the fitted maximal effect
Procedure, shortened: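 Acute cytotoxicity in a human lymphoblastoid line is scored as rising dead-cell protease signal after 16 hr exposure at 37 C, measured fluorometrically (485/520).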

[9] = Cell Viability - LYMP2-003 (AID 965); conditions: LYMP2-003 lymphoblastoid cell viability; series mostly up to 92.2 µM;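 further: cells exposed to compounds for 24 h before reading; nearly all actives have a fitted effect of over 50% in size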
Procedure, shortened: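 CellTiter-Glo luminescence quantified ATP loss after 24 h compound treatment of LYMP2-003 lymphoblastoid cells at 37 C. Titration series were fitted with the standard Hill equation to give AC50.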

[10] = Cell Viability - LYMP2-024 (AID 988); conditions: LYMP2-024 lymphoblastoid cell viability; series mostly up to 92.2 µM;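 further: cells exposed to compound for 24 hr at 37 °C; nearly all actives have a fitted effect of over 60% in size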
Procedure, shortened: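 Acute toxicity is measured as concentration-dependent loss of intracellular ATP in a human lymphoblastoid line treated 24 hours at 37 C. Luciferase luminescence quantifies ATP; AC50 values come from standard Hill-equation modelling.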

[11] = Cell Viability - LYMP2-026 (AID 989); conditions: LYMP2-026 lymphoblastoid cell viability, qHTS; series mostly up to 92.2 µM; further: nearly all actives have a fitted effect of over 50% in size
Procedure, shortened: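 Concentration-dependent loss of intracellular ATP in human lymphoblastoid cells after 24 hr at 37 C, quantified by luciferase luminescence. AC50 derived from standard Hill equation.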

[12] = Cell Viability - LYMP1-002 - Assay at 24 hr (AID 993); conditions: LYMP1-002 lymphoblastoid cells viability; series mostly up to 92.2 µM
Procedure, shortened: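 qHTS, LYMP1-002 lymphoblastoid, 24 h cpd, 37 C, CellTiter-Glo ATP luminescence; AC50 via Hill eq.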

[13] = qHTS assay for small molecule agonists of retinoid X receptor alpha signaling (AID 588544); conditions: HEK293T RXRa-UAS-bla, beta-lactamase reporter, 18 h; 530 nm emission
[14] = target: Thyroid hormone receptor beta (Homo sapiens) (UniProt P10828); test: qHTS assay for small molecule agonists of thyroid hormone receptor beta signaling (AID 588545; calls by dose curve); conditions: TR-UAS-bla GripTite HEK 293, beta-lactamase ratio, agonist mode, 18 h; series mostly up to 76.7 µM
Procedure, shortened: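 Efficacy and EC50 values derive from Hill fits of qHTS titration data, normalized to 10 nM T3 and DMSO-only wells. HEK 293 reporter cells were stimulated for 18 hrs at 37 C, with beta-lactamase activity measured by CCF4 fluorescence.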

[15] = target: Retinoic acid receptor RXR-alpha (Homo sapiens) (UniProt P19793); test: qHTS assay for small molecule antagonists of retinoid X receptor alpha signaling (AID 588546; active means well fitted inhibition curve with a large enough effect in the signal ratio, with a control signal flat, not every such curve was filed as active; the % refers to the signal ratio;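 further: cells stimulated with 9-cis-retinoic acid as agonist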); conditions: HEK293T RXRa-UAS-bla, beta-lactamase ratio, antagonist mode
Procedure, shortened: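 Beta-lactamase reporter inhibition, read as CCF4 fluorescence ratio (ex 405, em 460/530 nm) after 2 h at RT. HEK293T UAS-bla cells, 2500/well, were stimulated with 9-cis-RA at 500 or 100 nM final alongside test compound for 18 h at 37 C.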

[16] = target: Tumor necrosis factor (Homo sapiens) (UniProt P01375); test: qHTS assay to identify small molecules that stimulate Tumor Necrosis Factor-alpha (TNF-alpha) secretion (AID 651757; active means well fitted curve in the direction sought with a large enough effect in the signal ratio; the % refers to the signal ratio); conditions: Human cells, HTRF 665/615 ratio; series mostly up to 92.2 µM
Procedure, shortened: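 Secreted TNF-alpha from compound-treated THP-1 cells (17 hrs, 37 C) was quantified with a homogeneous time-resolved fluorescence antibody assay.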

[17] = qHTS assay for small molecule agonists of the antioxidant response element (ARE) signaling pathway measured by Nrf2-dependant transcriptional activity (AID 720636; active means well fitted curve in the direction sought with a large enough effect in the repeat runs; an effect the other way counts as inactive or inconclusive;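 further: HepG2 cells with an ARE-driven luciferase reporter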); conditions: ARE-luc HepG2, Nrf2 luciferase reporter, 16 h; series mostly up to 92.4 µM
Procedure, shortened: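 In HepG2 cells engineered with an Nrf2-responsive luciferase gene, ARE induction was quantified as luminescence after 16 hr compound treatment at 37 C.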

[18] = qHTS assay for cell viability of the p53RE-bla HCT-116 cell line (AID 743292); conditions: p53RE-bla HCT-116 viability, ATP luminescence, 16 h; series mostly up to 95 µM; further: nearly all actives have a fitted effect of over 55% in size
Procedure, shortened: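 Intracellular ATP of p53RE-bla HCT-116 cells measured by luciferase luminescence following 16 h compound incubation at 37 C; DMSO-only wells served as vehicle controls.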

[19] = Cellular Toxicity (caspase-3) Mesangial (AID 660); conditions: mesangial cells, normalized: DMSO 0%, 100 µM tamoxifen 100%; series mostly up to 91.7 µM;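 further: combined caspase 3 and 7 activity read by Caspase-Glo luminescence; cells exposed to compound for 16 h before the caspase read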
Procedure, shortened: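 Concentration-response qHTS: compound-induced rise in caspase 3/7 luminescence in human mesangial cells after 16 h, normalized to DMSO and 100 uM tamoxifen controls.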

[20] = target: Nuclear receptor ROR-gamma (Homo sapiens) (UniProt P51449); test: qHTS assay for small molecule antagonists of the retinoid-related orphan receptor gamma (ROR-gamma) signaling pathway (AID 651802); conditions: ROR-gamma antagonist cell reporter assay; series mostly up to 92.2 µM; further: nearly all actives have a fitted effect of over 60% in size; further: potency means the concentration at half of the fitted maximal effect
Procedure, shortened: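 Antagonism is scored as a fall in luminescence from a RORE-luciferase reporter in CHO cells expressing ROR under a TET-inducible promoter, measured 16hr after doxycycline induction in the presence of compound.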

Chain of Thyroid hormone receptor beta (Homo sapiens) (P10828 whole entry, looked up): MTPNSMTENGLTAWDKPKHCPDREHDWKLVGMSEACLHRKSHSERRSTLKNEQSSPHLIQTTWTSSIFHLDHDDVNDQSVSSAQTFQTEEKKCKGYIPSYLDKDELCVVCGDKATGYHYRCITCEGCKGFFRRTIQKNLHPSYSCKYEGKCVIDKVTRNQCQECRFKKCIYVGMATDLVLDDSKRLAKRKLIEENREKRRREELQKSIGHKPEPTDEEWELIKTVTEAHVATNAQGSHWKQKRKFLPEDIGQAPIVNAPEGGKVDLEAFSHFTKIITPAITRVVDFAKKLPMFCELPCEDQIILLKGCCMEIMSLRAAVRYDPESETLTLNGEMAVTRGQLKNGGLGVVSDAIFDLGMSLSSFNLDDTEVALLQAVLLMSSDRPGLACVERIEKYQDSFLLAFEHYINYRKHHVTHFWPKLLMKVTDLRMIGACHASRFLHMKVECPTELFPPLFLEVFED
Chain of Retinoic acid receptor RXR-alpha (Homo sapiens) (P19793 whole entry, looked up): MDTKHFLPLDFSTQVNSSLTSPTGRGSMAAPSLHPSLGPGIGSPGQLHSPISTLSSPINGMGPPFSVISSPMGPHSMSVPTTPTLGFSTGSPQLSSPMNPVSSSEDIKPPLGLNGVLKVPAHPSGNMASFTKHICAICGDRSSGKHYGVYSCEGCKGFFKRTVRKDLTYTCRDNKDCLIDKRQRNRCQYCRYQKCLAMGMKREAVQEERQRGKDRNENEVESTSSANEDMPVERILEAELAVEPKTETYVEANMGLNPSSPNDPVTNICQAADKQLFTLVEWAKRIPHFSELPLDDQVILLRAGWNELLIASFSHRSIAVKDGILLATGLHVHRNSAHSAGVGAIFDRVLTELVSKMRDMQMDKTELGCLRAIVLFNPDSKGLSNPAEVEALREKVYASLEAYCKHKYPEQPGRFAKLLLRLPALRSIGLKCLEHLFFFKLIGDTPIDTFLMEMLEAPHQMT
Chain of Tumor necrosis factor (Homo sapiens) (P01375 whole entry, looked up): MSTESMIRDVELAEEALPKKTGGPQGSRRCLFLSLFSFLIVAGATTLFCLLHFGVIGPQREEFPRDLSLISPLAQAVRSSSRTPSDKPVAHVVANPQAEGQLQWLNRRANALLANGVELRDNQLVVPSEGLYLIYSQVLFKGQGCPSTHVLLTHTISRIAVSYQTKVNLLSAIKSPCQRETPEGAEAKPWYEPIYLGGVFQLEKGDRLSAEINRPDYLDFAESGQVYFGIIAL
Chain of Nuclear receptor ROR-gamma (Homo sapiens) (P51449 whole entry, looked up): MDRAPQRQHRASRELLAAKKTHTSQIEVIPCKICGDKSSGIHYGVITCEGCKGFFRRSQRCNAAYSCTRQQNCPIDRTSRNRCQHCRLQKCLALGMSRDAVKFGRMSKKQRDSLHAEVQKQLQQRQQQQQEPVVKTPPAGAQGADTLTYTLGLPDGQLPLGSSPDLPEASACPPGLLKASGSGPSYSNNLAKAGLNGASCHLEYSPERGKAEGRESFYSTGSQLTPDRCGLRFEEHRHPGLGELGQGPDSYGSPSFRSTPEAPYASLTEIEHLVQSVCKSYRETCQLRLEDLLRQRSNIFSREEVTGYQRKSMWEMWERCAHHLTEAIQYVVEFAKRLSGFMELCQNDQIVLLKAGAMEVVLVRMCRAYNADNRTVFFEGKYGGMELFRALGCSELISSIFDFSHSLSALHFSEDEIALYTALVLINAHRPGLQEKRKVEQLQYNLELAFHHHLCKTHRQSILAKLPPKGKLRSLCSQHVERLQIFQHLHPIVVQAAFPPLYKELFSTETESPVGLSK

| Compound | Potency [1] | Potency [2] | Potency [3] | outcome [4] | caspase-3 activation [5] | outcome [6] | outcome [7] | Potency [8] | Potency [9] | Potency [10] | Potency [11] | Potency [12] | max response [13] | Potency [14] | max response [15] | outcome [16] | Potency [17] | Potency [18] | outcome [19] | Potency [20] |
| --- | --- | --- | --- | --- | --- | --- | --- | --- | --- | --- | --- | --- | --- | --- | --- | --- | --- | --- | --- | --- |
| CCOC(=O)CC(SP(=O)(OC)OC)C(=O)OCC (stereo unspecified) | > 92 µM (inactive) | > 92 µM (inactive) | inactive | inactive | 1.27% (inactive) | inactive | inactive | inactive | inactive | inactive | inactive | inactive | 9.41% and -5.43% | inactive | -24.2% (inactive) and 2.64% (inactive) | inactive | inactive | inactive |  |  |
| Brc1ccc(Oc2ccc(Br)cc2Br)c(Br)c1 |  | > 92 µM (inactive) |  | inactive | 19.3% (inactive) | inactive | inactive | inactive | inactive | inactive | inactive |  |  | inactive |  | inactive | inactive |  | inactive | inactive |
| N#CC(O)c1ccccc1 (stereo unspecified) | > 92 µM (inactive) | > 92 µM (inactive) | inactive | inactive | 0.0339% (inactive) | inactive | inactive | inactive | inactive | inactive | inactive | inactive | -0.409% | inactive | 0.403% (inactive) | inactive | inactive | inactive |  | inactive |
| Cc1cccc(C)c1N | > 92 µM (inactive) | > 92 µM (inactive) | inactive |  | 0.142% (inactive) | inactive | inactive | inactive | inactive | inactive | inactive | inactive | -2.21% | inactive | 17.5% (inactive) | inactive | inactive | inactive | inactive | inactive |
| Cl/C=C/CCl | > 92 µM (inactive) | > 92 µM (inactive) | inactive | inactive | -1.73% (inactive) | inactive | inactive | inactive |  | inactive | inactive | inactive | -6.27% | inactive | 3.74% (inactive) | inactive | inactive | inactive | inactive | inactive |
| C=CC(=O)OCC(C)C | > 92 µM (inactive) | > 92 µM (inactive) | inactive | inactive | -0.317% (inactive) | inactive | inactive | inactive | inactive | inactive | inactive | inactive | -3.12% | inactive | 5.4% (inactive) | inactive | inactive |  | inactive | inactive |
| CN=C=O | > 92 µM (inactive) | > 92 µM (inactive) | inactive | inactive | 1.04% (inactive) | inactive |  | inactive | inactive | inactive | inactive | inactive | -13% | inactive | 0.777% (inactive) | inactive | inactive | inactive | inactive | inactive |
| O=[N+]([O-])c1c(Cl)c(Cl)c(Cl)c(Cl)c1Cl |  | > 92 µM (inactive) | inactive | inactive | 2.86% (inactive) |  | inactive |  | inactive | inactive |  | inactive | -0.246% and 22.3% | inactive | -5.68% (inactive) | inactive | inactive | inactive | inactive | inactive |
| CC(Cl)CCl (stereo unspecified) | > 92 µM (inactive) | > 92 µM (inactive) | inactive | inactive | -1.21% (inactive) | inactive | inactive | inactive | inactive | inactive | inactive | inactive | -14.1% | inactive | -6.12% (inactive) | inactive | inactive | inactive | inactive | inactive |
| S=c1[nH]c2ccccc2[nH]1 | > 92 µM (inactive) | > 92 µM (inactive) | inactive | inactive | 0.513% (inactive) | inactive | inactive | inactive | inactive | inactive | inactive | inactive | 8.12% | inactive | 5.37% (inactive) |  | inactive |  | inactive |  |
| O=[N+]([O-])c1cccc(CCl)c1 | > 92 µM (inactive) | > 92 µM (inactive) | inactive | inactive | -1.48% (inactive) | inactive | inactive |  | inactive |  | inactive | inactive | 10.9% | inactive | -0.788% (inactive) |  | inactive | inactive |  | 33.5 µM (active) |
| Nc1ccc(-c2ccc(N)c(Cl)c2)cc1Cl |  | 3.05 µM (active) | inactive |  | 4.67% (inactive) |  |  | 25.1 µM (active) | inactive | inactive |  | inactive |  | inactive | -19% (inactive) and -20.8% (inactive) |  |  | inactive | inactive |  |
| COC(C)(C)C | > 92 µM (inactive) | > 92 µM (inactive) | inactive | inactive | 0.0289% (inactive) | inactive | inactive | inactive |  | inactive | inactive | inactive | 9.16% | inactive | 6.43% (inactive) | inactive | inactive | inactive | inactive | inactive |
